# Most compounds without a hit are left out; they make up all but 12% or so of the library.
# G9a inh = blocks human histone lysine methyltransferase G9a; Q96KQ7; G9a H3K9 monomethylation, AlphaScreen, 2 h; Potency, µM (top dose mostly 102 µM), inactives show top-dose activity, negative = inhibition, usual class: inhibitors; 350,000 compounds, 8.8% hits; AID 504332; also: % is scaled to controls: 0 for no effect and ±100 for the full control effect; nearly all actives have a fitted effect of over 75% in size
#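 Readings reflect AlphaScreen signal from monomethyl-H3K9 antibody detection. HMT at 20 nM; substrate b-H3K9 500 nM; cofactor SAM 20 uM; 2 h RT reaction; compounds tested as titrations in qHTS with 15 min preincubation.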
# HP1b chromo inh = inhibitors of HP1-beta chromodomain binding to methylated histone tails; AlphaScreen HP1-beta / biotin-H3K9me3 peptide binding; Potency, µM (titrated, usually from 114 µM), inactives show top-dose activity change, negative = inhibition, hits mostly inhibitors; 390,000 compounds, 0.56% hits; AID 540317; also: nearly all actives have a fitted effect of over 70% in size
#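 AlphaScreen: HP1-beta (50 nM) preformed 30 min with biotin-H3(1-18)K9me3 peptide (50 nM) in PBS pH 7.4, 0.01% Tween-20. Compound added for 30 min at RT, then streptavidin donor/nickel chelate acceptor beads (10 ug/mL) for 30 min.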
# BAZ2B inh = blocks human BAZ2B | Potency, µM (doses to about 114 µM), without a hit: top-dose activity change, negative = inhibition, hits mostly inhibitors | 360,000 compounds, 4.4% hits | AlphaScreen BAZ2B-H3K14Ac peptide displacement | AID 504333; also: % is scaled to controls: 0 for no effect and ±100 for the full control effect; nearly all actives have a fitted effect of over 60% in size
# Target sequence (Q9UIF8 whole entry, looked up): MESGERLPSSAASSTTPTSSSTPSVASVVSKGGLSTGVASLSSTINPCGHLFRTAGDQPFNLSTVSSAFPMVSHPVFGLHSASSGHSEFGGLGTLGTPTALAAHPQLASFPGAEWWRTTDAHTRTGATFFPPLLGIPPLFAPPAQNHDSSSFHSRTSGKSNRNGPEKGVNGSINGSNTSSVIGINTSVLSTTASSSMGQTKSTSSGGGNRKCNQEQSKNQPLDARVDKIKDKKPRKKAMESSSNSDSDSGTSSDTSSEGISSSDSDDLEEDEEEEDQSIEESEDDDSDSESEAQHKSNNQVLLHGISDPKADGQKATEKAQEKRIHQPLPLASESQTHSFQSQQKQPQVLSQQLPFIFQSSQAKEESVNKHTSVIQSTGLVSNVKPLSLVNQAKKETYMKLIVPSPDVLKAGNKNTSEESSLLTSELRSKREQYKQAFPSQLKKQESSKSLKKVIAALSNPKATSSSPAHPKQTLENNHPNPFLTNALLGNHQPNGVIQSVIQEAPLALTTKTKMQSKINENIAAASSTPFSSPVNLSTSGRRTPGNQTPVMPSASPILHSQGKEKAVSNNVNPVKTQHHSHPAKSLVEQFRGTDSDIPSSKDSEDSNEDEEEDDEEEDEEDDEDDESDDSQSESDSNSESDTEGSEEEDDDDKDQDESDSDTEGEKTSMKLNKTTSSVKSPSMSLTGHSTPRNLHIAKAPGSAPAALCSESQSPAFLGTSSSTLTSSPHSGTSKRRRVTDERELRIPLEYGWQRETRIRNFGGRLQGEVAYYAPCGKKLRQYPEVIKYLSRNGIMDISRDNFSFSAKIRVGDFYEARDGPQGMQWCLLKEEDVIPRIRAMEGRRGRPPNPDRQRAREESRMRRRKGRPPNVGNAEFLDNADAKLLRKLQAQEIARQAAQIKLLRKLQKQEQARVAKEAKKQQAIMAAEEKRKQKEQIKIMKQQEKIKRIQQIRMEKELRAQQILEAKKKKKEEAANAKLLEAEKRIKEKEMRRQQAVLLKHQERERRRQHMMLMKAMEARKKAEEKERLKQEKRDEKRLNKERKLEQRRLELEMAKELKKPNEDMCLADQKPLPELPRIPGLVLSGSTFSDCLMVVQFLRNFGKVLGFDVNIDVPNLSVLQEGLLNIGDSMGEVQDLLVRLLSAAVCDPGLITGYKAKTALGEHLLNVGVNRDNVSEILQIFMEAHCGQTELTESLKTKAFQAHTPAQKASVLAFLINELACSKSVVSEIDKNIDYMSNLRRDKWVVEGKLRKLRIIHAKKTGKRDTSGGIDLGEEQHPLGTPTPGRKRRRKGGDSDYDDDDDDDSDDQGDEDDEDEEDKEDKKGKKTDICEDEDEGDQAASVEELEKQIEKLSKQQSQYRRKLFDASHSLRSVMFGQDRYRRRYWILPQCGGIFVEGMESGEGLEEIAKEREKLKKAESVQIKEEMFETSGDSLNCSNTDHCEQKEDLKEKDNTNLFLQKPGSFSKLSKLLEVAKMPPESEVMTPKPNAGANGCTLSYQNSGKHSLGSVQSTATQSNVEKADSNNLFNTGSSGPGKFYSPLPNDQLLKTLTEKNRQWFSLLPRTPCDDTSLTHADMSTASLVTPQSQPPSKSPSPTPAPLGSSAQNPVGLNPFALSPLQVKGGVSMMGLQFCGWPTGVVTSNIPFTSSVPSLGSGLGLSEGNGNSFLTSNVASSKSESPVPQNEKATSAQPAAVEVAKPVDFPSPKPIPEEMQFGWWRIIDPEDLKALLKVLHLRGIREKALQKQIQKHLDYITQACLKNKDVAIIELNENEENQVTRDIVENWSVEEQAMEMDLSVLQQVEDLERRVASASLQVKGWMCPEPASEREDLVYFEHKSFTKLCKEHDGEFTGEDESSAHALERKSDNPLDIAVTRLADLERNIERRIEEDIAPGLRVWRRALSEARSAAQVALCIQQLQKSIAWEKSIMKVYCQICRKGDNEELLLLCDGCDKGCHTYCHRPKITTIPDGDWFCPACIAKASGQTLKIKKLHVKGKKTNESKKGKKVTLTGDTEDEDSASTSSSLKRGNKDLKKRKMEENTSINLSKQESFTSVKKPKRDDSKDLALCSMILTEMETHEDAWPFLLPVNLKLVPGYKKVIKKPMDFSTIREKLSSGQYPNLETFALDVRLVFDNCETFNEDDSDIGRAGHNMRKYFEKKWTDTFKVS
#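 BAZ2B 50 nM plus b-H3(5-23)K14Ac 50 nM, PBS pH 7.4/0.01% Tween-20, 30 min RT; compound added (max 110 uM), 30 min RT; streptavidin donor/Ni-chelate acceptor beads 10 ug/mL final, 20 min dark; AlphaScreen read.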
# JMJD2A Tudor = JMJD2A Tudor domain (human) inhibition; O75164; AlphaScreen JMJD2A-Tudor / H3K4me3 peptide binding; Potency, µM (top dose mostly 114 µM), for inactives: at the highest dose activity change, negative = inhibition, usual class: inhibitors; 390,000 compounds, 4.4% hits; also: % is scaled to controls: 0 for no effect and ±100 for the full control effect; nearly all actives have a fitted effect of over 50% in size
# Sfp inh = blocks B. subtilis Sfp PPTase activity. Potency, µM, inactives show largest response in the series, negative = inhibition, usual class: inhibitors. Biochemical Sfp PPTase activity, qHTS. 310,000 compounds, 3.5% hits. Q9F4F7;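 also: the enzyme is Sfp with the accession as filed and its product quenches rhodamine fluorescence; 0% = enzyme reaction without inhibitor and -100% = no enzyme wells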
#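 Reaction rates are the 30-min fluorescence difference (ex 525, em 598 nm) in wells containing 15 nM Sfp, 5 uM rhodamine-CoA and 12.5 uM BHQ-2-YbbR at pH 7.6 with 10 mM MgCl2.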
# Numbers without * were called inactive; ? = inconclusive; · = no result shown; ! = repeats disagree; [ ] = remark or other dose. Calls follow the shape of the dose curve; as a rule, active = well fitted curve in the direction sought with a large enough effect; inconclusive = small, poorly fitted or top-dose-only effect, or another doubt; inactive = no such curve, though single readings can be large; an effect the other way counts as inactive or inconclusive. Potency is read from the fitted curve at half-maximal effect.
SMILES,G9a inh,HP1b chromo inh,BAZ2B inh,JMJD2A Tudor,Sfp inh
COc1ccc([N+](=O)[O-])cc1NC(=O)Cc1ccccc1Cl,-6%,8%,0%,-14%,-26%
FC(F)(Cl)c1nnc2ccc(Sc3ccccn3)nn12,25µM*,41%,-20%,-1%,-9%
COc1ccc(NC(=O)CSc2nnc(C)c3ccccc23)cc1,50µM*,19%[57 µM],-29%,-22%,0%
COc1ccc(NS(=O)(=O)c2cccc(C(=O)N3CCN(Cc4cc(OC)ccc4OC)CC3)c2)cc1,?,14%,-38%,-29%,1%
CCn1c(CSc2nnc(-c3ccoc3C)n2C)nc2cc(S(=O)(=O)N(C)C)ccc21,50µM*,32%,-8%,-12%,3%
CCCN(CCC)C(=O)c1ccc2c(=O)n(Cc3ccco3)c(=S)[nH]c2c1,?,1%,-35%,-36%,13µM*
CC(=O)Nc1cccc(C2=CC(c3ccco3)n3ncnc3N2)c1 (stereo not drawn),?,·,·,·,-22%
Cc1ccc(S(=O)(=O)N2CCN(C(=O)c3ccc(N4CCCCC4)c([N+](=O)[O-])c3)CC2)cc1,32µM*,-20%,?,?,13%
C/C(=N/NS(=O)(=O)c1ccc(C)c(C)c1)c1ccncc1,-11%[0.501 µM],56%,-8%,-11%,11%
COc1ccc(Br)c(C(=O)N2CCN(S(=O)(=O)c3cccs3)CC2)c1,-34%,46%,89µM*,-2%,8%
C#CCOCCOCCOCCNc1nc(N2CCN(C(=O)[C@H]([C@@H](C)CC)n3cc([C@@H](N)CO)nn3)CC2)nc(N2CCN(C(=O)[C@H](Cc3ccc(O)cc3)n3cc([C@@H](N)CC(C)C)nn3)CC2)n1,?,-11%,32µM*,56µM*,6%
CC(=O)c1cccc(NC(=O)c2oc(C)nc2C)c1,45µM*,-12%,-2%,-17%,11%
CCCNc1nc2c(c(=O)[nH]c(=O)n2C)n1Cc1ccc(F)cc1,1%,37%,9%,-17%,19%
O=C(CCl)N1c2ccccc2Oc2ccc3ccccc3c21,·,71µM*,·,56µM*,·
COc1ccccc1C(OC(=O)c1cccs1)C(=O)NCC1CCCO1 (stereo not drawn),22%,22%,11%,-12%,10%
Cc1cc(C)nc(NC(=O)c2ccc([N+](=O)[O-])c(C)c2)n1,?,5%,-18%,-5%,18%
CCOC(=O)C1=C(C)N=c2s/c(=C/c3ccco3)c(=O)n2C1c1cccc(OC)c1 (stereo not drawn),16µM*,?,10µM*,?,40µM*
Cc1ccc(C(=O)Oc2csc(=S)n2C(=O)c2ccc(C)cc2)cc1,1.1µM*,-7%,?,?,45µM*
CC(C)n1c(CSCc2ccc(Cl)cc2Cl)n[nH]c1=S,13µM*,-5%,?,-12%[57.1 µM],7%
Cc1nn(CCC(N)=S)c2nc(-c3cccs3)cc(C(F)(F)F)c12,10µM*,-20%,-20%,-10%,22µM*
O=C(NCc1ccccc1)c1ccc2c(=O)n(CCCN3CCCC3=O)c(=S)[nH]c2c1,45µM*,32%,-11%,-17%,1%
O=C(Cn1ccc([N+](=O)[O-])n1)N1CCCc2ccccc21,?,14%,-5%,-19%,-15%
Cc1ccccc1NC(=O)Cc1nnc(SCC(=O)Nc2ccccc2)n1C,-1%[59 µM],53%,-20%,-9%,11%
Cc1ccc(C(=O)Nc2cccnc2)cc1S(=O)(=O)N1CCOCC1,-9%,20%,3%,-18%,10%
Cc1cc(C(=O)N/N=C/c2c(CO)cnc(C)c2O)c2ccccc2n1,71%,38%,25µM*,50µM*,12%
SMILES,G9a inh,HP1b chromo inh,BAZ2B inh,JMJD2A Tudor,Sfp inh
O=C1CCCC(O)=C1C=Nc1ccc2c(c1)oc1ccccc12,9%[59 µM],15%,11%,-13%,19%
Cc1ccccc1Nc1nn2c(=O)c3ccc(C(=O)NCC(C)c4ccccc4)cc3nc2s1 (stereo not drawn),-5%[59 µM],5%,-7%,-16%,·
Nc1sc(-c2ccccc2)cc1-c1n[nH]c(=S)n1C1CCCCC1,4%[59 µM],35%,-4%,-16%,-4%
CCOC(=O)CSc1nnc(NCC(=O)OC)c(=O)[nH]1,?,7%,11%,-16%,56µM*
O=C1CS/C(=N/N=C2CCCC2)N1,?,27%,79µM*,-13%,-4%
Cc1ccc(S(=O)(=O)NCc2ccc3[nH]c(C)cc3c2)cc1,50µM*,3%,·,-31%,14%
CCOC(=O)c1c(C)oc2c1c(/C=N/c1ccccn1)c(O)c1ccccc12,·,99%,·,19%,·
CCOc1cc(N2CCOCC2)c(OCC)cc1NC(=O)C(C)C,58%[59 µM],2%,-10%,-7%,-3%
COc1ccc(C)cc1NS(=O)(=O)c1cn(C)c(=O)n(C)c1=O,?,26%,6%,-1%,-13%
CCOc1ccc(OCC)c(NC(=O)CN2CCN(c3cccc(C)c3C)CC2)c1,?,?,?,1.6µM*,?
FC(F)(F)c1ccccc1-c1cncnc1NCc1ccccc1,9%[0.501 µM],·,·,·,-2%
COc1cc(Cc2nccc3cc(OC)c(OC)cc23)c(S(=O)(=O)O)cc1OC,7%,-29%,5%,-8%,2%
Cc1cccc(Cl)c1NC(=S)NN,3.5µM*,37%,-3%,-18%,-1%
CC(NC(=O)C(=O)NCCCn1ccnc1)c1ccccc1 (stereo not drawn),-1%,13%,1%,6%,8%
O=C(NN=Cc1c(O)ccc2ccccc12)C1CC1,·,22%,·,-12%,·
O=C(COC(=O)c1cc([N+](=O)[O-])ccc1N1CCOCC1)NC1CCCCC1,-25%,9%,6%,-18%,·
COc1ccccc1CCC(=O)Nc1cccc(S(=O)(=O)N2CCCCCC2)c1,8%,11%,-6%,-12%,·
c1ccc(-n2nnnc2-n2nnc3ccccc32)cc1,-3%[12.7 µM],48%,2%,18%,18%
CCC(=O)N1CCc2cc(S(=O)(=O)CCC(=O)N3CCCC(C)C3)ccc21 (stereo not drawn),-4%,15%[57 µM],-9%,4%,7%
Clc1ccc(N=c2ssnc2Cl)nc1,-3%,-11%,-34%,-28%,21%
CCN(CC)Cc1cc(NC2=NS(=O)(=O)c3ccccc32)ccc1OC(=O)c1ccccc1,79µM*,43%,-7%,-10%,7%
O=C(O)c1n[nH]c2c1CCCC2,-27%[12.7 µM],9%,56µM*,25µM*,-15%
OCCC1CN(Cc2ccncc2)CCN1C1CCCC1 (stereo not drawn),-1%,24%,-1%,-15%,17%
CCC(C)NCCOc1ccc(Br)cc1 (stereo not drawn),13µM*,?,?,3.5µM*,-6%

# Assay outcomes (PubChem BioAssay)
